Measured values: PubChem BioAssay AID1159580 (chemical genetic matrix, 2015)
Out of some 5,500 compounds screened, about 2,000 (36%) were called active. Another 18% or so got no clear call; they are omitted. No stated cut-off is given here; in the data, active means normalized growth mostly below about 0.91 (no sharp cut-off); inconclusive means no clear call, values can overlap the other calls; inactive means mostly above about 0.92. Some of the results follow.

Test: chemical genetic growth profiling, strain panel (AID 1159580);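 further: tested at 20 µM; growth read once vehicle control cultures reached saturation at 30 °C; 1 = growth at the plate median or of vehicle wells; lower values mean less growth of the strain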
Conditions: growth OD
[1] = S. cerevisiae deletion strains, locus YAL013W, strain DEP1, active compounds read low
[2] = S. cerevisiae deletion strains, locus YAL040C, strain CLN3, active compounds read low
[3] = S. cerevisiae deletion strains, locus YCL061C, strain MRC1 (second series), active compounds read low
[4] = S. cerevisiae deletion strains, locus YDR150W, strain NUM1, active compounds read low
[5] = S. cerevisiae deletion strains, locus YDR363W, strain ESC2, active compounds read low
[6] = S. cerevisiae deletion strains, locus YER002W, strain NOP16, active compounds read low
[7] = S. cerevisiae deletion strains, locus YGR078C, strain PAC10, active compounds read low
[8] = S. cerevisiae deletion strains, locus YJR075W, strain HOC1, active compounds read low
[9] = S. cerevisiae deletion strains, locus YMR263W, strain SAP30, active compounds read low
[10] = S. cerevisiae deletion strains, locus YNL128W, strain TEP1, active compounds read low
[11] = S. cerevisiae deletion strains, locus YNL175C, strain NOP13, active compounds read low
[12] = S. cerevisiae deletion strains, locus YNL197C, strain WHI3, active compounds read low
[13] = S. cerevisiae deletion strains, locus YNL224C, strain SQS1, active compounds read low
[14] = S. cerevisiae deletion strains, locus YOR083W, strain WHI5 (second series), active compounds read low
[15] = S. cerevisiae deletion strains, locus YPL055C, strain LGE1, active compounds read low
[16] = S. cerevisiae deletion strains, locus YCL061C, strain MRC1, active compounds read low
[17] = S. cerevisiae deletion strains, locus YGR229C, strain SMI1, active compounds read low
[18] = S. cerevisiae deletion strains, locus YHR030C, strain SLT2, active compounds read low
[19] = S. cerevisiae deletion strains, locus YMR307W, strain GAS1, active compounds read low
[20] = S. cerevisiae deletion strains, locus YPL241C, strain CIN2, active compounds read low
[21] = S. cerevisiae deletion strains, locus YNL322C, strain KRE1, active compounds read low

Measured: normalized growth

NC1CCc2cc(O)c(O)cc2C1 (configuration not stated)
inactive: [1] 0.978 | [2] 1.01 | [3] 1.01 | [4] 1.01 | [5] 0.979 | [6] 1.02 | [7] 1.04 | [8] 0.985 | [9] 0.997 | [10] 1.01 | [11] 1.02 | [12] 1.01 | [13] 1.01 | [14] 1.08 | [15] 0.976

Oc1cc2c(cc1O)C(c1ccccc1)CNCC2 (configuration not stated)
inactive: [1] 0.977 | S. cerevisiae deletion strains, locus YAL021C, strain ccr4, active compounds read low 0.972 | S. cerevisiae deletion strains, locus YAL026C, strain drs2, active compounds read low 0.988 | S. cerevisiae deletion strains, locus YAL030W, strain snc1, active compounds read low 1.01 | [2] 1.03 | S. cerevisiae deletion strains, locus YBL061C, strain skt5, active compounds read low 0.996 | S. cerevisiae deletion strains, locus YBR009C, strain hhf1, active compounds read low 1.05 | S. cerevisiae deletion strains, locus YBR023C, strain chs3, active compounds read low 0.998 | S. cerevisiae deletion strains, locus YBR171W, strain sec66, active compounds read low 0.912 | S. cerevisiae deletion strains, locus YBR231C, strain swc5, active compounds read low 1.01 | S. cerevisiae deletion strains, locus YBR279W, strain paf1, active compounds read low 0.988 | S. cerevisiae deletion strains, locus YCL011C, strain gbp2, active compounds read low 0.984 | S. cerevisiae deletion strains, locus YCL016C, strain dcc1, active compounds read low 1 | [3] 0.982 | [16] 0.992 | S. cerevisiae deletion strains, locus YCL069W, strain vba3, active compounds read low 1 | S. cerevisiae deletion strains, locus YCR088W, strain abp1, active compounds read low 0.999 | S. cerevisiae deletion strains, locus YDL005C, strain med2, active compounds read low 1 | S. cerevisiae deletion strains, locus YDL040C, strain nat1, active compounds read low 1.01 | S. cerevisiae deletion strains, locus YDR001C, strain nth1, active compounds read low 0.994 | S. cerevisiae deletion strains, locus YDR069C, strain doa4, active compounds read low 0.974 | S. cerevisiae deletion strains, locus YDR137W, strain rgp1, active compounds read low 0.967 | [4] 0.963 | S. cerevisiae deletion strains, locus YDR159W, strain sac3, active compounds read low 1.01 | S. cerevisiae deletion strains, locus YDR195W, strain ref2 1.07 | S. cerevisiae deletion strains, locus YDR297W, strain sur2, active compounds read low 0.996 | S. cerevisiae deletion strains, locus YDR334W, strain swr1, active compounds read low 0.963 | S. cerevisiae deletion strains, locus YDR335W, strain msn5, active compounds read low 0.979 | [5] 0.983 | S. cerevisiae deletion strains, locus YDR392W, strain spt3, active compounds read low 0.845 | S. cerevisiae deletion strains, locus YEL003W, strain gim4, active compounds read low 0.976 | S. cerevisiae deletion strains, locus YEL037C, strain rad23, active compounds read low 1 | S. cerevisiae deletion strains, locus YEL061C, strain CIN8 (second series), active compounds read low 0.99 | [6] 1 | S. cerevisiae deletion strains, locus YER015W, strain faa2, active compounds read low 1.02 | S. cerevisiae deletion strains, locus YER016W, strain bim1, active compounds read low 1.01 | S. cerevisiae deletion strains, locus YER111C, strain swi4, active compounds read low 0.993 | S. cerevisiae deletion strains, locus YER155C, strain BEM2 (second series), active compounds read low 1.01 | S. cerevisiae deletion strains, locus YFR010W, strain ubp6, active compounds read low 0.95 | S. cerevisiae deletion strains, locus YGL167C, strain pmr1, active compounds read low 0.994 | S. cerevisiae deletion strains, locus YGL173C, strain kem1, active compounds read low 1 | S. cerevisiae deletion strains, locus YGL227W, strain vid30, active compounds read low 1.01 | S. cerevisiae deletion strains, locus YGL240W, strain doc1, active compounds read low 1.05 | S. cerevisiae deletion strains, locus YGL253W, strain hxk2, active compounds read low 0.991 | [17] 0.958 | S. cerevisiae deletion strains, locus YHR013C, strain ard1, active compounds read low 0.96 | S. cerevisiae deletion strains, locus YHR027C, strain rpn1, active compounds read low 0.989 | [18] 0.986 | S. cerevisiae deletion strains, locus YHR079C, strain IRE1, active compounds read low 0.989 | S. cerevisiae deletion strains, locus YHR142W, strain chs7, active compounds read low 0.916 | S. cerevisiae deletion strains, locus YJL092W, strain hpr5, active compounds read low 0.974 | S. cerevisiae deletion strains, locus YJL095W, strain BCK1 (second series), active compounds read low 1.01 | S. cerevisiae deletion strains, locus YJL095W, strain BCK1, active compounds read low 0.98 | S. cerevisiae deletion strains, locus YJL115W, strain asf1, active compounds read low 0.991 | S. cerevisiae deletion strains, locus YJL129C, strain trk1, active compounds read low 0.921 | S. cerevisiae deletion strains, locus YJL154C, strain vps35, active compounds read low 1 | S. cerevisiae deletion strains, locus YJL164C, strain tpk1, active compounds read low 0.967 | S. cerevisiae deletion strains, locus YJL166W, strain qcr8, active compounds read low 0.995 | S. cerevisiae deletion strains, locus YJL187C, strain SWE1, active compounds read low 1 | S. cerevisiae deletion strains, locus YJR066W, strain TOR1, active compounds read low 0.943 | S. cerevisiae deletion strains, locus YKL160W, strain elf1, active compounds read low 0.942 | S. cerevisiae deletion strains, locus YKR026C, strain gcn3, active compounds read low 0.995 | S. cerevisiae deletion strains, locus YKR091W, strain srl3, active compounds read low 1 | S. cerevisiae deletion strains, locus YLL001W, strain dnm1, active compounds read low 0.989 | S. cerevisiae deletion strains, locus YLL026W, active compounds read low 1 | S. cerevisiae deletion strains, locus YLL041C, strain sdh2, active compounds read low 0.989 | S. cerevisiae deletion strains, locus YLR027C, strain aat2, active compounds read low 0.977 | S. cerevisiae deletion strains, locus YLR113W, strain HOG1, active compounds read low 0.979 | S. cerevisiae deletion strains, locus YLR221C, strain rsa3, active compounds read low 0.948 | S. cerevisiae deletion strains, locus YLR258W, strain gsy2, active compounds read low 1.02 | S. cerevisiae deletion strains, locus YLR262C, strain YPT6 (second series), active compounds read low 0.919 | S. cerevisiae deletion strains, locus YLR320W, strain mms22, active compounds read low 0.966 | S. cerevisiae deletion strains, locus YLR342W, strain FKS1, active compounds read low 0.994 | S. cerevisiae deletion strains, locus YLR357W, strain rsc2, active compounds read low 1.04 | S. cerevisiae deletion strains, locus YLR370C, strain arc18, active compounds read low 0.991 | S. cerevisiae deletion strains, locus YLR384C, strain iki3, active compounds read low 1.01 | S. cerevisiae deletion strains, locus YML120C, strain ndi1, active compounds read low 0.94 | S. cerevisiae deletion strains, locus YMR058W, strain fet3, active compounds read low 0.945 | S. cerevisiae deletion strains, locus YMR125W, strain sto1, active compounds read low 1.02 | S. cerevisiae deletion strains, locus YMR129W, active compounds read low 0.984 | S. cerevisiae deletion strains, locus YMR205C, strain PFK2, active compounds read low 1.06 | S. cerevisiae deletion strains, locus YMR231W, strain pep5, active compounds read low 1.02 | [19] 0.992 | S. cerevisiae deletion strains, locus YNL071W, strain lat1, active compounds read low 0.964 | [10] 0.981 | [11] 1.04 | S. cerevisiae deletion strains, locus YNL183C, strain NPR1, active compounds read low 0.952 | [12] 1.03 | S. cerevisiae deletion strains, locus YNL209W, strain ssb2, active compounds read low 0.997 | [13] 0.993 | S. cerevisiae deletion strains, locus YNL248C, strain rpa49, active compounds read low 0.93 | S. cerevisiae deletion strains, locus YNL322C, strain KRE1 (second series), active compounds read low 0.989 | S. cerevisiae deletion strains, locus YNR049C, strain mso1, active compounds read low 1 | S. cerevisiae deletion strains, locus YOR001W, strain rrp6, active compounds read low 0.918 | S. cerevisiae deletion strains, locus YOR070C, strain gyp1, active compounds read low 0.992 | S. cerevisiae deletion strains, locus YOR080W, strain dia2, active compounds read low 1 | [14] 1.02 | S. cerevisiae deletion strains, locus YOR083W, strain WHI5, active compounds read low 0.922 | S. cerevisiae deletion strains, locus YOR106W, strain vam3, active compounds read low 0.919 | S. cerevisiae deletion strains, locus YOR231W, strain MKK1, active compounds read low 0.941 | S. cerevisiae deletion strains, locus YOR265W, strain rbl2, active compounds read low 0.997 | S. cerevisiae deletion strains, locus YOR270C, strain vph1, active compounds read low 0.967 | S. cerevisiae deletion strains, locus YOR290C, strain snf2, active compounds read low 0.92 | S. cerevisiae deletion strains, locus YPL051W, strain arl3, active compounds read low 0.938 | [15] 0.948 | S. cerevisiae deletion strains, locus YPL078C, strain atp4, active compounds read low 0.945 | S. cerevisiae deletion strains, locus YPL106C, strain sse1, active compounds read low 0.972 | S. cerevisiae deletion strains, locus YPL240C, strain hsp82, active compounds read low 0.983 | [20] 0.997 | S. cerevisiae deletion strains, locus YPL256C, strain CLN2, active compounds read low 0.984

Oc1cc2c(cc1O)[C@H]1c3ccccc3CN[C@@H]1CC2
inactive: [2] 1.01 | [5] 0.985 | [6] 1.03 | [7] 1 | [9] 1 | [10] 1.01 | [11] 1.03 | [12] 1.02 | [13] 1.02 | [14] 1.01
active: [1] 0.9 | [3] 0.845 | [4] 0.848 | [17] 0.685 | [8] 0.843 | [19] 0.871 | [15] 0.864 | [20] 0.925

CC(C)(C)c1ccc(S(=O)(=O)/C=C/C#N)cc1
inactive: [21] 1.01
active: [1] 0.234 | [2] 0.0822 | [6] 0.139 | [7] 0.0608 | [10] 0.0795 | [11] 0.227 | [12] 0.0935 | [13] 0.255 | [14] 0.0681

Cn1nccc1NS(=O)(=O)c1ccc(C(C)(C)C)cc1
inactive: [1] 0.982 | S. cerevisiae deletion strains, locus YBR229C, strain ROT2, active compounds read low 0.97 | [16] 0.982 | S. cerevisiae deletion strains, locus YDL101C, strain DUN1, active compounds read low 0.983 | [4] 0.992 | S. cerevisiae deletion strains, locus YEL061C, strain CIN8, active compounds read low 0.984 | [7] 0.985 | [17] 0.981 | [18] 0.948 | S. cerevisiae deletion strains, locus YHR087W, strain rtc3, active compounds read low 0.973 | S. cerevisiae deletion strains, locus YJR043C, strain POL32, active compounds read low 0.978 | [8] 0.987 | S. cerevisiae deletion strains, locus YKL190W, strain CNB1, active compounds read low 0.96 | S. cerevisiae deletion strains, locus YLR039C, strain RIC1, active compounds read low 0.92 | S. cerevisiae deletion strains, locus YLR058C, strain SHM2 (second series), active compounds read low 0.975 | S. cerevisiae deletion strains, locus YLR085C, strain ARP6, active compounds read low 1.08 | S. cerevisiae deletion strains, locus YLR262C, strain YPT6, active compounds read low 0.82 | S. cerevisiae deletion strains, locus YML094W, strain GIM5, active compounds read low 1.03 | S. cerevisiae deletion strains, locus YMR219W, strain ESC1, active compounds read low 0.985 | [9] 0.979 | [10] 0.968 | S. cerevisiae deletion strains, locus YNL153C, strain GIM3, active compounds read low 0.989 | S. cerevisiae deletion strains, locus YNL298W, strain CLA4 (second series), active compounds read low 0.948 | [21] 0.98 | S. cerevisiae deletion strains, locus YNR030W, strain Alg12, active compounds read low 1 | [15] 1.03 | [20] 1.01 | S. cerevisiae deletion strains, locus YPR135W, strain CTF4, active compounds read low 0.929 | S. cerevisiae strains, strain wild type, active compounds read low 0.959
